According to paper PMC4336329 (PLoS ONE, 2015):
Out of some 310,000 compounds screened, about 14,000 (4.5%) showed an effect of 50% or more. The effect is printed as a negative number. The entries come from a sample that favours strong results as a whole.

The compounds below were run against human ether-à-go-go-related gene (hERG) potassium channel (human, UniProt Q12809) (assay: primary screen, population patch clamp on CHO cells stably expressing hERG; higher = less effect of the substance).
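Also: peak tail current of the secondary pulse compared with the same well before compound.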

Sequence of human ether-à-go-go-related gene (hERG) potassium channel (Q12809 whole entry, looked up): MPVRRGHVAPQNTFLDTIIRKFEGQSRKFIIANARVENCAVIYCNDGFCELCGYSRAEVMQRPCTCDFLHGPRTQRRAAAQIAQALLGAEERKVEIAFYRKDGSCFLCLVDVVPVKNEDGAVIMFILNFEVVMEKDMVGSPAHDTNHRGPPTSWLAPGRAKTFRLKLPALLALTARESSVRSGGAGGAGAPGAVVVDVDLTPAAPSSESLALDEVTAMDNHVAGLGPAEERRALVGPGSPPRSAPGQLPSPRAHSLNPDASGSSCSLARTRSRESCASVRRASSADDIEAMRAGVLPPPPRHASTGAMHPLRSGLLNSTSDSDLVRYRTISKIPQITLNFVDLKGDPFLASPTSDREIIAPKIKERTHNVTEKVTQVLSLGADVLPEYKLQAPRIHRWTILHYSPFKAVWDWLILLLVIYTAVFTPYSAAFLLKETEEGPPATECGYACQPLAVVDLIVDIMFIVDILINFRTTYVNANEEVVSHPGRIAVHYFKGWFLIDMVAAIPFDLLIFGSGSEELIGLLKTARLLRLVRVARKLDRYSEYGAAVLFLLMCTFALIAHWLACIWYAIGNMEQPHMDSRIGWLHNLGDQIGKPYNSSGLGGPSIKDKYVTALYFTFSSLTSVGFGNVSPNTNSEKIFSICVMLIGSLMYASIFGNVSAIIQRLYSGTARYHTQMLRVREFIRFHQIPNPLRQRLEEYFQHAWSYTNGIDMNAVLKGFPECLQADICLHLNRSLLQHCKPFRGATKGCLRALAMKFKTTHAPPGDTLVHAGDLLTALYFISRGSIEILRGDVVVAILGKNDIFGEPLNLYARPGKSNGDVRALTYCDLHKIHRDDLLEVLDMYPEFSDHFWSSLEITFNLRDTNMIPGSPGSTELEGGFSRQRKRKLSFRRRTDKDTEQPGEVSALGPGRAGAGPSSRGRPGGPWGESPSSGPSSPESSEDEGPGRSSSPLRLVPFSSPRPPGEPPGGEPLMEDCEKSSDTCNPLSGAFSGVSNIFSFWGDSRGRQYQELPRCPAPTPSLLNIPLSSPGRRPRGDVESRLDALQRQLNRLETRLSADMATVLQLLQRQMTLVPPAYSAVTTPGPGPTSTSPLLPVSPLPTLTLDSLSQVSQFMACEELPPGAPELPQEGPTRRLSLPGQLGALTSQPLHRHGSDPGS

SMILES | hERG current change (%, negative = inhibition) at 10uM [%]
CCCn1c2ccccc2c2cnn(CC(=O)N3CCN(C4CCCCC4)CC3)c(=O)c21 | -72.6
Cc1cn2c(=O)c(C(=O)N3CCN(c4ccccc4Cl)CC3)cnc2s1 | -62.8
Cc1nn2c(-c3cccc(NC(=O)CSc4nc5ccccc5o4)c3)nnc2c2ccccc12 | -70.8
CCCCNC(=O)NC1CCCC1 | 4.48
CC1(c2ccccc2)NC(=O)N(CC(=O)NC(=O)NC2CCCC2)C1=O (stereo not drawn) | 0.115
N#CCC(=O)NNC(=S)NC(=O)C(c1ccccc1)c1ccccc1 | 5.41
COc1ccc(/C=N\NC(=O)c2cc(O)c(O)c(O)c2)cc1COc1ccc(C(=O)OCC(C)C)cc1 | 21
COc1ccc(C2CC(c3ccc(F)cc3)Nc3nc(N)nn32)cc1 (stereo not drawn) | -27
O=C(Nc1cccc(S(=O)(=O)N2CCOCC2)c1)c1ccccc1[N+](=O)[O-] | 0.195
CCOC(=O)c1ccc(S(=O)(=O)NC2CCCCCCC2)n1C | -12.4
COc1ccc(C(CNC(=O)COc2ccc([N+](=O)[O-])cc2)N2CCCCC2)cc1 (stereo not drawn) | -69.9
Fc1ccccc1-c1[nH]ncc1-c1nnnn1-c1ccccc1 | 5.39
O=C(N/C(=C\c1ccc(Br)cc1)C(=O)N1CCOCC1)c1ccccc1Cl | -2.31
CCOC(=O)N1CCC(N2Cc3cccc(C(=O)Nc4ccccc4OC)c3C2=O)CC1 | -79.2
Cc1ccc(CCNC(=O)C23CN(Cc4ccccc4)CC2C(c2cccc([N+](=O)[O-])c2)=NO3)cc1 (stereo not drawn) | -14.8
C/C(=N\NC(=O)c1ccco1)c1ccc(NC(=O)c2cccs2)cc1 | 5.09
Cc1ccc2c(c1)NC(=O)C(CC(=O)NCc1ccc(F)cc1)O2 (stereo not drawn) | -9.72
CCCc1nc(SCC(=O)c2ccccc2)c2c(=O)n(C)c(=O)n(C)c2n1 | -23.5
COC(=O)/C(C#N)=C/c1c(Oc2cccc(C)c2C)nc2ccccn2c1=O | -12.6
OCC1(Cc2cccc(C(F)(F)F)c2)CCN(Cc2cc(F)cc(F)c2)CC1 | -43.4
COc1ccc(NC(=O)CN(C)C(=O)c2cc(S(=O)(=O)N(C)C)ccc2N2CCCC2)cc1 | -13.8
COc1ccc(Cl)cc1NC(=O)C1(c2cccs2)CCOCC1 | -17.8
COc1ccc2cc(C(=O)C3CCCN(C(=O)c4ccnn4C)C3)ccc2c1 (stereo not drawn) | -41.1

SMILES | hERG current change (%, negative = inhibition) at 10uM [%]
COc1ccc(C2CC(c3cccs3)=NN2C(=O)CCC(=O)O)cc1 (stereo not drawn) | 10.5
Clc1cccc(OCCN2CCOCC2)c1.O=C(O)C(=O)O | -2.27
Cc1nn(-c2cc(N3CCOCC3)ccc2N)c(=O)c2ccccc12 | 0.574
CC(=O)Nc1ccc(S(=O)(=O)N2c3ccccc3NC(=O)CC2C)c(Cl)c1 (stereo not drawn) | 11.9
O=C(c1ccccc1)N(Cc1cccnc1)C1(C(=O)Nc2ccccc2)CCCCC1 | 5.29
CCC(C)(C)n1nnnc1CN1CCC(n2c(C)nc3cc(C(F)(F)F)ccc32)CC1 | -5.5
CCOC(=O)C1(Cc2ccc(OC)cc2)CCN(S(C)(=O)=O)CC1 | 25.6
CN(C)CCCn1c2c(c(SCC(=O)Nc3nccs3)nc1=O)CCC2 | -9.32
COc1ccccc1NC(=O)C1CCOC1=O (stereo not drawn) | 15.4
O=C(Cc1cccs1)N1CCCC(c2nc3c(nnn3Cc3cccc(Cl)c3)c(=O)[nH]2)C1 (stereo not drawn) | -55.6
c1cncc(C2Nc3ccccc3-c3nc4ccccc4n32)c1 (stereo not drawn) | -5.58
O=C(/C=C/c1ccc(N2CCOCC2)cc1)c1ccccc1 | -1.16
Cc1cc(C)cc(NC(=O)c2cc(C)nn2C)c1 | 0.0741
COc1cc(C(=O)N2CCN(C/C=C/c3ccccc3)CC2)cc(OC)c1OC | -35
COc1cc2c(cc1OC)CN(C(=O)c1cc(C3CC3)nn1-c1ccccc1)CC2 | -56.2
CN(C)S(=O)(=O)c1ccc(N2CCCC2)c(C(=O)Nc2cccc(F)c2)c1 | 0.224
O=C(N/N=C/c1ccco1)c1ccccc1OCc1ccccc1Cl | -82.8
Cc1ccc(C(=O)N2CCN(c3ccc([N+](=O)[O-])c(NCc4cccnc4)c3)CC2)cc1 | -59.4
O=C1C=CC(=O)N1c1ccc(I)cc1Cl | 18.9
COc1ccc(Cl)cc1N/C(N)=N/c1nc(C)cc(=O)[nH]1 | 20
CCNC(=O)COC(=O)C1CCC(=O)N(c2ccc(OC)cc2)C1c1ccc(OC)cc1 (stereo not drawn) | -32.2
O=C(CSc1nnc(-c2ccco2)n1Cc1ccco1)NCc1ccccc1 | -50.8
